Reference: ChEMBL document CHEMBL5058541

molecular target: Bromodomain-containing protein 4 (Homo sapiens) (UniProt O60885); details: Compound concentration 20.0 uM, Protein concentration 2.0 uM, Result type QC Liability

| Structure (SMILES) | ΔTm [c] |
| --- | --- |
| CS(=O)(=O)N1CCCC(NC(=O)[C@H](CCC2CCCCC2)NC(=O)c2ccc(CNC(=O)c3cnc4ccccn34)cc2)C1 (stereo partly drawn) | 0.345 |
| CN(c1ncccc1CNc1ccnc(-c2nc3c(F)c(Cl)ccc3[nH]2)n1)S(C)(=O)=O | -0.76 |
| O=C(NCCCN1CCOC1=O)c1cnc(NCc2cc(Br)ccc2Br)nc1NC1CCCC1 | 0 |
| CN(C)C(=O)c1ccc(-c2cc(C(=O)N[C@@H]3CCc4ccccc43)no2)cc1O | -0.51 |

molecular target: T1, Transcription intermediary factor 1-alpha (Homo sapiens) (UniProt O15164); details: Compound concentration 20.0 uM, Protein concentration 2.0 uM, Result type QC Liability
T1 sequence (whole entry): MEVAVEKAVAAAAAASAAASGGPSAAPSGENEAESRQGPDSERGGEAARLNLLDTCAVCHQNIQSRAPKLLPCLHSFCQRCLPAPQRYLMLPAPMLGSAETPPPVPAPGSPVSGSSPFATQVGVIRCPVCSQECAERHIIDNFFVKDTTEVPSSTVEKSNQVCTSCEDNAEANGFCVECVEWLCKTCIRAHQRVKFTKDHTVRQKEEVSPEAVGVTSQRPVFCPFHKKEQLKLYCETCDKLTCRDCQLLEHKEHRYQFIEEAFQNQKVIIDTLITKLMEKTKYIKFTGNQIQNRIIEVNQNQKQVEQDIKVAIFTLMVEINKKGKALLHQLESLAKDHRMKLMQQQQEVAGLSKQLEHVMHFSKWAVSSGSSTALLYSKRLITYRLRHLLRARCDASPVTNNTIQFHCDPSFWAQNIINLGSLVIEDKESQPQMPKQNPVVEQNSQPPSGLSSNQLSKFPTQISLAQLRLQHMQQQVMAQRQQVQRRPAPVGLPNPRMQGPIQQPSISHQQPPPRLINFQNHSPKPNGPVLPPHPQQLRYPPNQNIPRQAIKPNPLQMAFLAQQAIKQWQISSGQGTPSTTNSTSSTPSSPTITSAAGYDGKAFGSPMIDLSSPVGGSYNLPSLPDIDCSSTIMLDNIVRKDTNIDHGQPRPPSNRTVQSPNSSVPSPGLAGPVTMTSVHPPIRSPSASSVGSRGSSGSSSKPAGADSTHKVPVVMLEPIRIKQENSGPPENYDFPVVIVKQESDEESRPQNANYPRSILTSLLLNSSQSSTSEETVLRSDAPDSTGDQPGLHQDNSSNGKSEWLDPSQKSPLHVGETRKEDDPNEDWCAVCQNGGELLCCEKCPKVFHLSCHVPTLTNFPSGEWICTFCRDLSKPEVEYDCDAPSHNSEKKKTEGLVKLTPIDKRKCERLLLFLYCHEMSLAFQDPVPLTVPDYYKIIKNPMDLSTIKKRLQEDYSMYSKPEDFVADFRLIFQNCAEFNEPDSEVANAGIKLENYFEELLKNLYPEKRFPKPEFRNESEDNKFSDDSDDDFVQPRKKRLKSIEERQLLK

| Structure (SMILES) | ΔTm [c] |
| --- | --- |
| CS(=O)(=O)N1CCCC(NC(=O)[C@H](CCC2CCCCC2)NC(=O)c2ccc(CNC(=O)c3cnc4ccccn34)cc2)C1 (stereo partly drawn) | 0.0818 |
| CN(c1ncccc1CNc1ccnc(-c2nc3c(F)c(Cl)ccc3[nH]2)n1)S(C)(=O)=O | -0.07 |
| O=C(NCCCN1CCOC1=O)c1cnc(NCc2cc(Br)ccc2Br)nc1NC1CCCC1 | 0 |
| CN(C)C(=O)c1ccc(-c2cc(C(=O)N[C@@H]3CCc4ccccc43)no2)cc1O | -0.594 |
